Among the data in PubChem BioAssay (NCI) are growth values, retold here.

Molecules are shown by their SMILES. About 83,000 compounds went through this panel and 20% of them were active in at least one assay; those are over-represented in the sample as a whole.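 Results are percent growth after 48 hours of single-concentration exposure. 100 means growth as in untreated cells, lower positive values show inhibition; negative values down to -100 show cell death.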 Unmarked numbers belong to inactive results. Active and inactive are the calls of the source. The calls were made as follows: active = growth percent below 10; inactive = the rest.

Assay in all cases: NCI-60 one-dose screen, 48 h (100 = growth as untreated, 0 = no growth, -100 = all killed)
What all share (conditions): 10 µM unless noted

The subject of experiment [1] is HCT-15 colon.
Experiment [2] relates to HT29 colon.
Experiment [3] deals with SNB-75 CNS.
In experiment [4] the test system is SNB-19 CNS.
Experiment [5] concerns U251 CNS.
The test system of experiment [6] is SK-MEL-5 melanoma.
Experiment [7] has as its system UACC-62 melanoma.
The test system of experiment [8] is LOX IMVI melanoma.
The subject of experiment [9] is SK-MEL-28 melanoma.
Experiment [10] concerns PC-3 prostate.

In the case of `CC1=CC(=O)C(C(C)C)=CC1=Nc1cc(Br)c(O)c(Br)c1`, the growth is 21% in experiment [1]; 66.2% in experiment [2]; 27.1% in experiment [3]; 42.1% in experiment [4]; 5.45% (active) in [5]; 13.9% in [6]. For the same compound, the growth in experiment [7] was 22.7%; in [8], 24%; in experiment [9], 42.6%.

For the compound `Cc1cc(=O)c2cc3nc(-c4cccnc4)oc3c(Br)c2o1`, the growth is 106% in experiment [1]; 103% in experiment [2]; 131% in [4]; 97.8% in experiment [5]; 99.6% in [10]; 105% in [6]. Further, the growth was 104% in experiment [7], 98% in experiment [8] and 119% in experiment [9].

`Cc1cn(C2CCCCC2)c(=O)[nH]c1=O`: the growth in [1] was 99.2%; in experiment [2], 96%; in experiment [3] it was 94.4%; in [4], 114%; in [5] it was 108%; in experiment [6], 105%. Also, the values for the growth in [7], in experiment [8] and in experiment [9] were 109%, 111% and 109%, respectively.

Consider `Cc1ccc(O)c(C(=O)c2ccccc2Cl)c1`, for which the growth in experiment [1] was 99.5%; in experiment [2], 108%; in experiment [3] it was 79.3%; in experiment [4] it was 109%; in [5], 98.5%; in [6], 97.6%. In addition, the growth was 101% in experiment [7], 101% in experiment [8] and 105% in [9].

For the compound `Cn1ncc2c(Nc3ccc(Br)cc3)nc(Nc3ccc(Br)cc3)nc21`, the growth was 22.4% in experiment [1]; 33.4% in [2]; 66.9% in experiment [3]; 71.4% in experiment [4]; 33.4% in [5]; 47.6% in [6]. The growth is 56.1% in experiment [7], -5.28% (active) in experiment [8] and 50.1% in [9].

As to `CN(C)CCn1cc(-c2ccc3c(Nc4ccc(CC(=O)Nc5cccc(F)c5)cc4)ncnc3c2)cn1`, the growth in [1] was 22.1% [30 µM]; in [2], -40.7% [30 µM] (active); in experiment [3], -87% [30 µM] (active); in experiment [4], -60% [30 µM] (active); in experiment [5] it was -52.4% [30 µM] (active); in experiment [10], -25.2% [30 µM] (active). In addition, the growth is -81.6% [30 µM] (active) in [7], -50.2% [30 µM] (active) in experiment [8] and -89.6% [30 µM] (active) in [9].

As for `O=[N+]([O-])c1cccc(/C=C/c2ccccn2)c1`, the growth in experiment [1] was 42.7%; in [2], 98%; in experiment [3] it was 58.3%; in experiment [4] it was 74.5%; in experiment [5], 38.4%; in [6] it was 79%. For the same compound, the figures for the growth in experiment [7], in experiment [8] and in experiment [9] were 86.1%, 102% and 128%, respectively.

Take `COc1ccc(-c2cc(-c3ccc(Nc4nc(Nc5ccccc5)nc(Nc5ccc(Cl)cc5)n4)cc3)nc(N)c2C#N)cc1`: the growth in [1] was -33.6% (active); in experiment [2], 6.85% (active); in experiment [3], 26.7%; in experiment [4], 71.9%; in experiment [5], -57.9% (active); in [6], -21.8% (active). Moreover, the growth in experiment [7] was 22.8%; in experiment [8] it was -97.3% (active); in experiment [9], -72.9% (active).

For the compound `COc1ccc(-c2nc3sccn3c2/C=C/C(=O)c2c[nH]c3ccccc23)cc1`, the growth in experiment [1] was 60.5%; in experiment [2], 79.7%; in [3] it was 39.1%; in experiment [4], 92.2%; in [5], 46.2%; in [6], 58.8%. Also, the values for the growth in experiment [7], in experiment [8] and in experiment [9] were 76.1%, 37.5% and 76.7%, respectively.

`CCN(CC)CCOc1ccc(/C(=C(\C)c2ccc(F)c(OC)c2)c2ccc(Cl)cc2)cc1`: the growth was 2.58% (active) in experiment [1]; 9.08% (active) in [2]; 31.9% in [3]; 8.37% (active) in [4]; 3.13% (active) in experiment [5]; 14.8% in experiment [10]. The results for the growth in experiment [7], in [8] and in [9] were -44.8% (active), -94.1% (active) and -64.6% (active), respectively.

Take `NC(=Nc1ccc(N)cc1)C(N)=Nc1ccc(N)cc1`: the growth in [1] is 98.5%; in experiment [2], 113%; in experiment [3], 91.8%; in experiment [4], 102%; in [5] it was 101%; in [6], 98.7%. Moreover, the growth in [7] is 104%; in experiment [8], 97.2%; in [9], 117%.

For the compound `Cc1nc(-c2ccccc2)cc2c(O)c(C(=O)N/N=C/c3ccc(N(C)C)cc3)[nH]c(=O)c12`, the growth in experiment [1] is 83.1%; in [2], 72.9%; in [3], 62.2%; in experiment [4], 117%; in [5] it was 41.8%; in [6], 83.4%. Further, the growth in [7] was 97.3%; in experiment [8], 75.8%; in experiment [9] it was 80.2%.

Take `C=C1C(=O)O[C@H]2[C@H]1CC/C(COC(=O)/C=C\C(=O)NCc1ccc(Cn3c(=O)sn(-c4ccc(Cl)cc4)c3=O)cc1)=C\CC[C@@]1(C)O[C@@H]21`: the growth is -33.8% (active) in experiment [1]; -28.3% (active) in [2]; -83.5% (active) in experiment [3]; -8.33% (active) in experiment [4]; -78.3% (active) in experiment [5]; -64.1% (active) in experiment [10]. The growth was -97.6% (active) in experiment [7], -84.9% (active) in experiment [8] and -93.5% (active) in experiment [9].
